Measurements reported in the supplement of paper PMC12632987.
In all, about 2,300 sequences were measured (“median log2 fold change of GCK-ALFA target abundance (FLAG IP / Myc IP barcode read proportion)”: median about 0.095, lowest 2% from about -0.47 on). Only a selection was taken, and the lowest values are over-represented in it overall.

B1: LC3A_free_46_2366 (protein)
chain: VKAEIDIDFLVETKEKAEELAKELEEEIKKIAEKYGVKVKIEVKIIKNPDGTYSLEIEIELEAENKETLQKAVNEIIDSIDKIAEKFNVSYIISVEIIDE
B2: LC3A_28_934 (protein)
chain: MTVEERIKKALEEAEKAAKAGEPVVITIKVTSKDTQEEIDKLIKTIKEIAEILKNVKGAAIIVDVDAGVPQERIDKIADTLEEIEKKYPNINAILALDED
B3: LC3A_3_1491 (protein)
chain: MEELLERMREVLEARGASEEQIEEVLEAVEELLELGYEETVEELIELFEANPDLDPEQIVTAVLITLEVAEEEDLSEEELVERARRIFEDVAEIEALDEE
B4: LC3A_3_1490 (protein)
chain: REELLERMRAVLEARGASPEQIAEVLEAAERLLELGYEETVETLIELFEANPDLDPLDIVTAVLITLEVAEEEDLSEEELVERAREIFENVREIEALDEN
B5: LC3A_28_1022 (protein)
chain: SALDEELEALRAEVEAALARGEDVLLEVTIKPTDSLEEVRRKMERVKEIALEASKRGKVDVLIDVEKGVSQEKIDIVMDAAEELEEEDPSVNVIIALEEE
B6: LC3A_141_383 (protein)
chain: MKKEFEMEATKETADEVFKFMEEVEKETLEMIKESGGKPVKMKVKITATNEKTGEVVEKEEEYIVTEENADLVADGIEIEVLSLLDRVGGKVKVKVTLES
B7: LC3A_28_1063 (protein)
chain: SKVEAEIKKALAEAKEAVAAGEEALVTITIDDSDSDEDVEKKLKTMEEIAELTKTLPRTTILVDIDSSRKEEISKKVSEVGDKLEKKYPNVTVIIALSEE
B8: LC3A_147_431 (protein)
chain: YITTVDIDVLTKDAEEEVIKAAKEIEEELKAKGYEVELEIEVEELENGEKYIHIKITVKTETEEEAKEAADYIVDKFEELEEKLKDKILGSIISVEIEEA
B9: LC3A_147_511 (protein)
chain: YEVEVDVDIITKDAEEEVIEEFKEIAEELKKKGYEVELEIEVEELENGITYIHVKITVKTETEEEAKEVANYILDKIDEIEEKLKDKILGSMISVEIIKK
B10: LC3A_free_8_2456 (protein)
chain: SSQKLVDTAVKLLEEMEKELTELAKKEGLSRLDILELELEIGSLIAEVISLVDKSPEEILETTKEGLEEIIELAKELGEEVAKLAEEKSKEIIEELEKLI
B11: LC3A_28_1295 (protein)
chain: SEIEKNLKEALAEAKKAKAEGKQVVITVKVPGDATQEEIELVIKGLEEIAKVLEDVPNQTIIIDVEAGVKQEHIDLLADRAEEIEKKYPNVTVIIALDED
B12: LC3A_28_1058 (protein)
chain: MSIEEQLEKALEEAKEAVKKGEEALVELKINKDSTEEDVEKVLETMKEIAELTKDLPSVSIVVDVDHENKEEVTKKVSELGDELEKKYPNVTVIIALSEE
B13: LC3A_28_1049 (protein)
chain: SPIEEELKRALEEAKEAVARGEEALIRLTIGKDATEEDVEKVLETMEEIAELTKSLPRVDIVVDVDSENKEEVTKKIAEKGEELEKKYPNVTVYIALSEE
B14: LC3A_28_738 (protein)
chain: SAIEKELEKAIKEAKEAAKAKEPKVITITVPGTANEEDIELVIKALEEIAEILKDVKDQAIIIDVDGKLDPELLKKLMDKAEEIEEKYPNVTVIIALDEE
B15: LC3A_free_8_2444 (protein)
chain: STQKLVDEVTELLDEMEERVEEKAKELGLSELDILDLSLLIGSLIAEIISAVDKSIEEIRKIVEEDMEEIIEEARELSEEIAEIVEETKERILELIDEAE
B16: LC3A_28_1082 (protein)
chain: SAVDAQIAAALAALRAAKAAGEEALLTLTLTEDATQEDVDRLIAGLEEIAELARDAARVTVVIDLDGKIPQEHIDRIADAAERIEERVPNVTVIIALDEE
B17: LC3A_free_39_2223 (protein)
chain: SEEEIEKLIKEVAKESGIDYEELKKKIEEIKEVGKLSNEQILEIVKAILEAVKAGADAKEILEEALKLTKELVAAGKSPEEIKEEILELIEDYRNLVPLD
B18: LC3A_3_1370 (protein)
chain: MEEEKAATLAELKAAGKSEETIAAVEKTLDALIEKGYEEAAKTFMELLKELKDLSDEILLAFAEDVLKAVEEEDLSEEELIKFIKEEATIARNEQEIIEL
B19: LC3A_28_1053 (protein)
chain: SAIDKQLEAALAEARAAAAAGEEALITLTIPENATEEDVEKVLATIREIAEITKDLPATTIIVDVDNKNQEEVTKKIDEVGEELAKKYPNVTVIIALSEN
B20: LC3A_28_1052 (protein)
chain: SHIDEQIEKALKEAEEAKAKGEEALIELHIGKDANEEDVEKVLETIEKIAEITKDLPSVTIIVDVDNPNKEEVTKKIDEVGEELAKKYPNVTVIIALSEE

Target: MAP1LC3A, Q9H492
Experiment: median log2 fold change of GCK-ALFA target abundance (FLAG IP / Myc IP barcode read proportion) (log2 ratio); each designed protein is fused to an ALFA-tag nanobody in HEK293 cells to bring the named protein to FLAG-tagged glucokinase (GCK); Myc marks an untargeted standard; higher = target protein stabilised (more abundant)
Settings: target protein: 3xFLAG-MCP-GCK-ALFA reporter; HEK293 landing pad (RPLP)
Summary of the method: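 Sequencing of reverse-transcribed, amplified circular RNA barcodes from anti-FLAG and anti-Myc immunoprecipitates provided the readout for an ALFA-nanobody-fused binder library recombined into HEK293 landing-pad cells. Those cells were induced with 2 μg mL^−1 doxycycline, transfected with a plasmid expressing a FLAG-tagged target and a Myc-tagged standard, and lysed after 48 h. Target abundance is the per-binder median log2 ratio of FLAG to Myc barcode read proportions. Only barcodes at a proportion of ≥10^−7 in both replicates and binders with ≥3 barcodes per replicate were kept, with a 10^−6 pseudocount added before the two replicates were pooled.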

| Binder | median log2 fold change |
| --- | --- |
| B1 | 0.102 |
| B2 | 0.252 |
| B3 | -0.577 |
| B4 | -0.342 |
| B5 | 0.00506 |
| B6 | 0.328 |
| B7 | 0.0338 |
| B8 | 0.117 |
| B9 | -0.745 |
| B10 | -0.163 |
| B11 | 0.184 |
| B12 | -0.699 |
| B13 | 0.00401 |
| B14 | 0.167 |
| B15 | -0.324 |
| B16 | 0.081 |
| B17 | -0.0674 |
| B18 | 0.233 |
| B19 | -0.454 |
| B20 | -0.553 |
